Among all 59,000 compounds or so, about 6,200 (11%) were called active. Inconclusive results (about 9%) are left out. Cut-off read from the data, not from the text of the source: active = max dye-equivalent concentration above about 10 nM; inconclusive = mostly about 1.1 nM to 9.6 nM; inactive = weaker than that. Only a selection was taken, and actives are over-represented in it overall.

This experiment is described as follows: qHTS Assay for Spectroscopic Profiling in 4-MU Spectral Region. The conditions noted are these: compound autofluorescence, 340/450 nm, 4-MU equivalents; stronger effect = higher value. The gist of the method:
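Compounds in 100 mM Tris, pH 8.0, sat 15 min at room temperature before fluorescence was read at 340 nm excitation/450 nm emission; a per-plate six-point 4-MU standard curve converted signals to dye-equivalent concentration at each compound concentration.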
On to `CC(=O)Nc1ccc(S(=O)(=O)Nc2cccc(NC(=O)C(C)(C)C)c2)cc1`, for which the max dye-equivalent concentration entry was “inactive”.

For the compound `COCC(C)NC(=O)c1ccc(Cl)c(Cl)c1` (stereo unspecified), the max dye-equivalent concentration result was “inactive”.

Take `CC(c1ccco1)N(C(=O)c1ccc(S(=O)(=O)N2CCCCC2)cc1)c1ccccn1` (stereo unspecified): the max dye-equivalent concentration entry was “inactive”.

With `Clc1cccc(-c2nc3nc4ccccc4nc3n2Cc2ccco2)c1`, the max dye-equivalent concentration is 110 nM (active).

Turning to `COc1ccccc1CNC(=O)CCCn1c(=O)c2ccccc2n(CC(=O)NC2CCCC2)c1=O`, the max dye-equivalent concentration entry is “inactive”.

Regarding `CCCS(=O)(=O)N1CCC(C(=O)NCCc2ccc(OC)c(OC)c2)CC1`, the max dye-equivalent concentration result is “inactive”.

For the compound `c1ccc2c(CNn3cnnc3)cccc2c1`, the max dye-equivalent concentration entry is “inactive”.

With `Nc1nonc1-c1nc2ccccc2n1Cc1ccc(F)cc1`, the max dye-equivalent concentration result is “inactive”.

Consider `O=C(CN1CCOCC1)N1CCCc2c1c(=O)oc1ccc(OCc3ccccc3)cc21`, for which the max dye-equivalent concentration is 45 nM (active).

Turning to `CN1CCN(CCCNC(=O)c2cc3c(=O)oc4ccccc4c3s2)CC1`, the max dye-equivalent concentration result was “inactive”.

Turning to `COc1ccccc1C(=O)N1CCNC(=O)C1CC(=O)Nc1ccc(Cl)cc1` (stereo unspecified), the max dye-equivalent concentration entry is “inactive”.

Turning to `COc1ccc(-c2noc(CN(C)S(=O)(=O)c3ccc(C)cc3)n2)cc1`, the max dye-equivalent concentration result was “inactive”.

In the case of `COc1ccc(-n2c(C)cc(C(=O)CSc3nnc(-c4cccs4)o3)c2C)cc1`, the max dye-equivalent concentration entry is “inactive”.

On to `c1ccc2c(Nc3ccncc3)nc(-c3ccc4c(c3)OCO4)nc2c1`, for which the max dye-equivalent concentration was 19 nM (active).

On to `COc1ccc(-c2cc3ccc(OCc4nn[nH]n4)cc3oc2=O)cc1`, for which the max dye-equivalent concentration was 8100 nM (active).

Turning to `O=C1C(=O)N(CCN2CCOCC2)C(c2ccccn2)/C1=C(/O)c1ccc(Cl)cc1` (stereo unspecified), the max dye-equivalent concentration entry is “inactive”.

As to `CCN(Cc1nc2ccccc2c(=O)[nH]1)Cc1cc(=O)oc2cc(C)c(C)cc12`, the max dye-equivalent concentration result was “inactive”.

In the case of `COc1ccc2nc(NC(=O)c3ccc(Br)s3)sc2c1`, the max dye-equivalent concentration was 460 nM (active).

Turning to `O=C(Oc1cccnc1)c1cc2ccccc2oc1=O`, the max dye-equivalent concentration is 82 nM (active).

On to `Cc1noc(C)c1S(=O)(=O)Nc1ccc(C(=O)O)cc1`, for which the max dye-equivalent concentration result is “inactive”.

In the case of `CCOc1ccccc1N=C1NC(=O)CS1`, the max dye-equivalent concentration result was “inactive”.

As for `CC(C)c1ccc(-c2nn[nH]n2)cc1`, the max dye-equivalent concentration result was “inactive”.

Regarding `CCC(=O)Nc1sc(C(=O)N2CCCCC2)c(C)c1C#N`, the max dye-equivalent concentration entry is “inactive”.

Consider `COCCn1c(=O)c(-c2cccs2)nc2cnc(N3CCN(C)CC3)nc21`, for which the max dye-equivalent concentration was 14 nM (active).

`COc1cccc(N(CC(=O)Nc2cccc(N(C)S(C)(=O)=O)c2)S(C)(=O)=O)c1`: the max dye-equivalent concentration result was “inactive”.

`O=C(c1cccs1)N1CCN(C(=O)N2CCOCC2)CC1`: the max dye-equivalent concentration result was “inactive”.

Take `CCOc1nc(OCC)nc(-n2cc(-c3ccccc3)nn2)n1`: the max dye-equivalent concentration entry was “inactive”.

For `O=C(CC1OC(=O)c2ccccc21)NC1CCCCC1` (stereo unspecified), the max dye-equivalent concentration result was “inactive”.

`COc1ccc(OC)c(NC(=O)CN2CCN(C(=O)c3ccco3)CC2)c1`: the max dye-equivalent concentration result is “inactive”.

Consider `COc1cccc(Oc2ccc(N)cc2)c1`, for which the max dye-equivalent concentration result was “inactive”.

Consider `COc1ccc(C2C(C(=O)Nc3ccccc3OC)=C(C)Nc3nnnn32)c(OC)c1` (stereo unspecified), for which the max dye-equivalent concentration entry is “inactive”.

Turning to `O=C(CN1CCN(c2nc(-c3ccccc3)cs2)CC1)NCc1ccc2c(c1)OCO2`, the max dye-equivalent concentration result was “inactive”.

Take `Cc1ccc(S(=O)(=O)Cn2nnnc2CN2CCN(Cc3ccc4c(c3)OCO4)CC2)cc1`: the max dye-equivalent concentration entry was “inactive”.

Turning to `O=C(NC(c1ccccc1)c1ccccc1)N1CCN(CCO)CC1`, the max dye-equivalent concentration result was “inactive”.

For the compound `O=C(O)c1ccc(NC(=O)C2CCCCC2)cc1`, the max dye-equivalent concentration entry is “inactive”.

As to `COc1ccccc1C(=O)Oc1ccc(N2C(=O)CCC2=O)cc1`, the max dye-equivalent concentration entry was “inactive”.

For the compound `O=c1c(-c2ccc(F)cc2)nc2cnc(N3CCNCC3)nc2n1Cc1cccs1`, the max dye-equivalent concentration was 15 nM (active).

As for `COC(=O)C1=C(C)NC(=O)NC1/C=C/c1ccccc1` (stereo unspecified), the max dye-equivalent concentration entry is “inactive”.

In the case of `CCc1c(C)nc(N)n2c(SCC(=O)N3CCN(c4ccccc4)CC3)nnc12`, the max dye-equivalent concentration entry is “inactive”.

Regarding `CCCOc1cccc(C(=O)Nc2nnn(CCC)n2)c1`, the max dye-equivalent concentration result is “inactive”.

Regarding `O=S(=O)(c1cccs1)N1CCc2ccccc2C1`, the max dye-equivalent concentration result is “inactive”.

As to `COCCn1c(=O)[nH]c2cc(C(=O)NCc3cccnc3)ccc2c1=O`, the max dye-equivalent concentration was 41 nM (active).

Take `Cc1cc(C)nc(NC(=O)C(C)N2C(=O)c3ccccc3C2=O)n1` (stereo unspecified): the max dye-equivalent concentration result was “inactive”.

Consider `COC(=O)Cc1nc2ccccc2[nH]1`, for which the max dye-equivalent concentration entry was “inactive”.

As to `CSc1sc(C)cc1C1C(C#N)=C(N)N(c2cccnc2)C2=C1C(=O)CCC2` (stereo unspecified), the max dye-equivalent concentration entry was “inactive”.

In the case of `Cc1ccc(S(=O)(=O)c2nc(NCCCn3ccnc3)sc2Cl)cc1`, the max dye-equivalent concentration entry is “inactive”.

For `Cc1ccc(S(=O)(=O)N2CCC(C(=O)N[C@@H](C)C(=O)NCc3ccccc3)CC2)cc1`, the max dye-equivalent concentration result is “inactive”.

As to `COc1cccc(Cn2c(=O)c(-c3cc(F)cc(F)c3)nc3cnc(OC)nc32)c1`, the max dye-equivalent concentration result was “inactive”.

Consider `COCCCN1C(=O)C(=O)/C(=C(/O)c2ccc3c(c2)CC(C)O3)C1c1cccnc1` (stereo unspecified), for which the max dye-equivalent concentration result is “inactive”.

Take `CCCNS(=O)(=O)c1ccc2c(c1)CCCN2C(C)=O`: the max dye-equivalent concentration entry is “inactive”.

`CCS(=O)(=O)N1CCC(C(=O)N2CCN(c3ccccc3)CC2)CC1`: the max dye-equivalent concentration entry was “inactive”.

With `Cc1cc(C)c(C(=O)CN2C(=O)CCC2=O)cc1C`, the max dye-equivalent concentration result was “inactive”.

Take `O=C(OCC(=O)N1CCCC1)c1ccco1`: the max dye-equivalent concentration result was “inactive”.

As for `CC(C)Cc1nc(N2CCOCC2)c(C#N)c2c1CCC2`, the max dye-equivalent concentration is 56 nM (active).

In the case of `COC(=O)c1cccc(NC(=O)CN2CCC(NC(=O)c3cc(OC)c(OC)c(OC)c3)CC2)c1`, the max dye-equivalent concentration result was “inactive”.

Consider `Oc1c(Br)cc(CN(Cc2cc(Br)c(O)c(Br)c2)C2CCCCC2)cc1Br`, for which the max dye-equivalent concentration result was “inactive”.

The values are drawn from PubChem BioAssay AID589 (National Center for Advancing Translational Sciences (NCATS), 2007).
